High-throughput results (PubChem)
rCAG RNA binder: r(CAG) repeat RNA binding; 1.3% of 370,000 active; TO-PRO-1 dye displacement fluorescence; inhibition, % at 3 µM;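 active means inhibition above the plate cutoff, the mean of all test compounds on that plate plus 3 SD, cut at about 35% in these data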;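 further: higher means more dye released from RNA so lower well fluorescence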
ADAM17 inh: ADAM17 inhibition, QFRET primary screen; P78536; recombinant ADAM17, EDANS/DABCYL FRET peptide cleavage; inhibition, % at 6.95 µM; 0.83% of 370,000 active; AID 720648;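 active means inhibition above the mean of compounds lying between control limits plus 3 SD, set per campaign, cut at about 8.5% in these data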
NR3A LBD binder: NR3A (human) ligand-binding domain modulation | NR3A LBD differential scanning fluorimetry, Tm shift; 0% = protein alone, 100% = glycine-bound protein | Tm shift relative to glycine control, % at 25 µM | 2.5% of 340,000 active | AID 1259313;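 active means melting temperature shift of at least 10% of the positive control shift, at one fixed dose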
ADAM10 inh: inhibitors of human ADAM10. 0.62% of 370,000 active. inhibition, % at 7 µM. recombinant ADAM10, EDANS/DABCYL FRET peptide cleavage, 3 h;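 active means inhibition above a per-campaign cutoff equal to the mean of compounds falling between control-based bounds plus 3 SD, cut at about 20% in these data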
AHR activator: activates the human aryl hydrocarbon receptor. P35869. AHR-responsive luciferase reporter cells, luminescence. activation, % at 5 µM. 2.5% of 320,000 active. AID 2796; in the data active means activation above about 47%
proKLK7 act: activators of human kallikrein-7 zymogen. purified proKLK7, EDANS-DABCYL substrate fluorescence; 100% is mature enzyme control, 0% vehicle. P49862. 0.9% of 370,000 active. activation, % at 7 µM. AID 652039;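 active means activation above the mean of all tested compounds plus 3 SD, computed per campaign excluding outliers beyond control limits, cut at about 13% in these data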
Target sequence (P49862 whole entry, looked up): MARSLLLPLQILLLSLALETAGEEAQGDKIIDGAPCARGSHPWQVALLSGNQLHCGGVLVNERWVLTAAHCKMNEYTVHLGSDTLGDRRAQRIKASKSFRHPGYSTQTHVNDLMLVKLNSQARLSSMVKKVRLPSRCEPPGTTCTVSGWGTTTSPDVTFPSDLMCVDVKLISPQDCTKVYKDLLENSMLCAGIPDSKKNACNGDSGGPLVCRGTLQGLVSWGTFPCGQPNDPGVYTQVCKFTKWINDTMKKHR
Hits are given with their value. An excerpt weighted towards active compounds, which were near 7% of everything screened.

`O=C(Nc1cc(Cl)ccc1-n1cncn1)c1cc(F)c(F)c(F)c1F` gave rCAG RNA binder inactive, ADAM17 inh inactive, NR3A LBD binder inactive, ADAM10 inh inactive, AHR activator 56 and proKLK7 act inactive.
`COC(=O)C1CN(Cc2ccccc2)CCS(=O)(=O)N1Cc1cn(Cc2ccccc2Br)nn1` (configuration not stated) gave rCAG RNA binder inactive, ADAM17 inh inactive, ADAM10 inh inactive and proKLK7 act inactive.
For Cn1nc(C(=O)OCC(=O)Nc2cc(Cl)ccc2C#N)c2ccccc2c1=O the results were rCAG RNA binder inactive, ADAM17 inh inactive, NR3A LBD binder inactive, ADAM10 inh inactive, AHR activator inactive and proKLK7 act inactive.
Screening COCCn1c(=NC(=O)CCS(=O)(=O)c2ccccc2)sc2c(OC)ccc(OC)c21 returned rCAG RNA binder inactive, ADAM17 inh inactive, NR3A LBD binder inactive, ADAM10 inh inactive, AHR activator 51 and proKLK7 act inactive.
CCOC(=O)c1sc(N)c(C#N)c1CSc1nc2ccc(C)cc2[nH]1 was read as rCAG RNA binder inactive, ADAM17 inh inactive, NR3A LBD binder inactive, ADAM10 inh inactive, AHR activator 70 and proKLK7 act inactive.
`S=C(N/N=C/c1ccc2ncccc2c1)Nc1cccnc1` gave rCAG RNA binder inactive, ADAM17 inh inactive, NR3A LBD binder inactive, ADAM10 inh inactive, AHR activator inactive and proKLK7 act inactive.
`C=CCNC1=C(Cl)C(=O)c2ccccc2C1=O` gave rCAG RNA binder inactive, ADAM17 inh inactive, NR3A LBD binder inactive, ADAM10 inh inactive, AHR activator 52 and proKLK7 act inactive.
Screening O=C1c2ccccc2/C(=C\c2ccc(Br)nc2)N1c1ccccc1 returned rCAG RNA binder inactive, ADAM17 inh inactive, ADAM10 inh inactive and proKLK7 act inactive.
COc1ccc(NC(=O)CN(C)CC(=O)NCC(=O)Nc2ccc(F)cc2)cc1 was read as rCAG RNA binder inactive, ADAM17 inh inactive, NR3A LBD binder inactive, ADAM10 inh inactive, AHR activator inactive and proKLK7 act inactive.
CCOC(=O)CC[C@@H]1CC[C@]2(CCCN(Cc3ccc(Cl)cc3)C2)O1 was read as rCAG RNA binder inactive, ADAM17 inh inactive, ADAM10 inh inactive and proKLK7 act inactive.
Screening COC(=O)C1=C(C)N(C)C(=NCC2CC2)NC1c1cccc(C(F)(F)F)c1 (configuration not stated) returned rCAG RNA binder inactive, ADAM17 inh inactive, ADAM10 inh inactive and proKLK7 act inactive.
COc1ccc(C(=O)/C=C/c2ccc(O)cc2)c(O)c1CC=C(C)C was read as rCAG RNA binder 53, ADAM17 inh inactive, NR3A LBD binder 15, ADAM10 inh inactive, AHR activator inactive and proKLK7 act inactive.
`Cc1[nH]c2ccc(-c3nnc(SCC(=O)c4ccc(F)cc4)o3)cc2c1C` gave rCAG RNA binder inactive, ADAM17 inh inactive, NR3A LBD binder 29, ADAM10 inh inactive, AHR activator inactive and proKLK7 act inactive.
`O=C(Nc1nc(-c2ccc(Cl)s2)cs1)c1cccs1` gave rCAG RNA binder inactive, ADAM17 inh inactive, NR3A LBD binder 17, ADAM10 inh inactive, AHR activator 71 and proKLK7 act inactive.
Cc1ccc(O)c(C(=O)c2cc(C#N)c(=O)n(-c3nccs3)c2)c1 was read as rCAG RNA binder inactive, ADAM17 inh inactive, NR3A LBD binder inactive, ADAM10 inh inactive, AHR activator inactive and proKLK7 act 17.
Screening O=C(O)Cc1sc(Nc2cccc3ccccc23)nc1-c1ccccc1 returned rCAG RNA binder inactive, ADAM17 inh inactive, NR3A LBD binder inactive, ADAM10 inh inactive, AHR activator 61 and proKLK7 act inactive.
`O=C(Nc1ccccc1)Nc1nnc(-c2cccs2)s1` gave rCAG RNA binder inactive, ADAM17 inh inactive, NR3A LBD binder 22.0, ADAM10 inh inactive, AHR activator 114.9 and proKLK7 act inactive.
`Cc1cc(N2CCN(C(=O)OC(C)(C)C)C[C@H]2C)ccc1N1CCS(=O)(=O)CC1` gave rCAG RNA binder inactive, ADAM17 inh inactive, ADAM10 inh inactive and proKLK7 act inactive.
CC(C)c1ccc(-c2nc(N3CCCCC3)[nH]c(=O)c2C#N)cc1 was read as rCAG RNA binder inactive, ADAM17 inh inactive, NR3A LBD binder inactive, ADAM10 inh inactive, AHR activator inactive and proKLK7 act inactive.
For O=C(Nc1cnccn1)Nc1cccc(Cl)c1Cl the results were rCAG RNA binder inactive, ADAM17 inh inactive, NR3A LBD binder inactive, ADAM10 inh inactive, AHR activator 49 and proKLK7 act inactive.
For COc1ccc(S(=O)(=O)N(C(=O)C(C)C)c2ccc3oc(=O)sc3c2)cc1 the results were rCAG RNA binder inactive, ADAM17 inh inactive, NR3A LBD binder inactive, ADAM10 inh inactive, AHR activator inactive and proKLK7 act inactive.
For C=CCOc1nc(-c2ccncc2)nc2ccccc12 the results were rCAG RNA binder inactive, ADAM17 inh inactive, NR3A LBD binder inactive, ADAM10 inh inactive, AHR activator 51.9 and proKLK7 act inactive.
Cc1ccc(/C=C2\SC(=S)N(CCC(=O)NNC(=O)c3cccc(O)c3)C2=O)cc1 was read as rCAG RNA binder inactive, ADAM17 inh inactive, NR3A LBD binder 24, ADAM10 inh inactive, AHR activator inactive and proKLK7 act inactive.
CC(C)c1ccc(NC(=O)CN2C(=O)NC(Cc3c[nH]c4ccccc34)C2=O)cc1 (configuration not stated) was read as rCAG RNA binder inactive, ADAM17 inh inactive, NR3A LBD binder 13, ADAM10 inh inactive, AHR activator inactive and proKLK7 act inactive.
Screening O=C(/C=C/c1ccccc1Cl)Nc1ccncc1 returned rCAG RNA binder inactive, ADAM17 inh inactive, NR3A LBD binder inactive, ADAM10 inh inactive, AHR activator inactive and proKLK7 act inactive.
Screening CCC[C@H]1[C@@H](N(C)CC2CCCCC2)CC[C@@]23CCCN2C(=O)CCC[C@@H]13 returned ADAM17 inh inactive and ADAM10 inh inactive.
Screening COC(=O)C(Cc1c[nH]c2ccccc12)NC(C)=O (configuration not stated) returned rCAG RNA binder inactive, ADAM17 inh inactive, NR3A LBD binder inactive, ADAM10 inh inactive, AHR activator inactive and proKLK7 act inactive.
For Cc1ccc(C(=O)Nc2nnc(S(=O)(=O)N3CCOCC3)s2)cc1 the results were rCAG RNA binder inactive, ADAM17 inh inactive, NR3A LBD binder inactive, ADAM10 inh inactive, AHR activator inactive and proKLK7 act inactive.
Cc1ccc(NC(=O)CSc2nnnn2-c2cccnc2)c(C)c1 was read as rCAG RNA binder inactive, ADAM17 inh inactive, NR3A LBD binder inactive, ADAM10 inh inactive, AHR activator inactive and proKLK7 act inactive.
For CC(C)C[C@H](NC(=O)c1nc[nH]c1C(=O)N[C@@H](CC(C)C)C(=O)OC(C)(C)C)C(=O)OC(C)(C)C the results were rCAG RNA binder inactive, ADAM17 inh 9.5, NR3A LBD binder inactive, ADAM10 inh inactive, AHR activator inactive and proKLK7 act inactive.
`O=C(O)c1ccc(COc2ccc3ccccc3c2/C=C2/NC(=O)N(c3ccccc3)C2=O)cc1` gave rCAG RNA binder 74, ADAM17 inh inactive, NR3A LBD binder inactive, ADAM10 inh inactive, AHR activator inactive and proKLK7 act inactive.
For COC(=O)Cn1cnc2c(NC(=O)c3ccccc3)ncnc21 the results were rCAG RNA binder inactive, ADAM17 inh inactive, ADAM10 inh inactive and proKLK7 act inactive.
